From PubChem BioAssay AID624330 (Southern Research Specialized Biocontainment Screening …, 2012) come the findings set out here.

Screen size: about 340,000 compounds; about 2,100 (0.62%) were called active.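 Rule for the calls: active = first-screen hits whose inhibition reached a set limit at any dose in the follow-up dose series; inconclusive = inhibition above the set first-screen limit but never retested; inactive = the rest.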 The list is a sample of the results. Measured potencies and affinities stand elsewhere.

The assay deals with Rac GTPase-activating protein 1 (Homo sapiens) (UniProt Q9H0H5). The experiment in a line: MgcRacGAP GTPase-activating activity inhibitors, confirmation, biochemical, ADP Hunter fluorescence, primary and confirmatory (AID 624330).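 Note: fluorescence reports GDP produced by GAP-driven GTP hydrolysis.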 The conditions noted are these: MgcRacGAP-stimulated Rac1 GTP hydrolysis, at 30 µM, active compounds read high, GST-tagged Rac1 F28L mutant substrate.
Chain of Rac GTPase-activating protein 1 (Homo sapiens) (Q9H0H5 whole entry, looked up): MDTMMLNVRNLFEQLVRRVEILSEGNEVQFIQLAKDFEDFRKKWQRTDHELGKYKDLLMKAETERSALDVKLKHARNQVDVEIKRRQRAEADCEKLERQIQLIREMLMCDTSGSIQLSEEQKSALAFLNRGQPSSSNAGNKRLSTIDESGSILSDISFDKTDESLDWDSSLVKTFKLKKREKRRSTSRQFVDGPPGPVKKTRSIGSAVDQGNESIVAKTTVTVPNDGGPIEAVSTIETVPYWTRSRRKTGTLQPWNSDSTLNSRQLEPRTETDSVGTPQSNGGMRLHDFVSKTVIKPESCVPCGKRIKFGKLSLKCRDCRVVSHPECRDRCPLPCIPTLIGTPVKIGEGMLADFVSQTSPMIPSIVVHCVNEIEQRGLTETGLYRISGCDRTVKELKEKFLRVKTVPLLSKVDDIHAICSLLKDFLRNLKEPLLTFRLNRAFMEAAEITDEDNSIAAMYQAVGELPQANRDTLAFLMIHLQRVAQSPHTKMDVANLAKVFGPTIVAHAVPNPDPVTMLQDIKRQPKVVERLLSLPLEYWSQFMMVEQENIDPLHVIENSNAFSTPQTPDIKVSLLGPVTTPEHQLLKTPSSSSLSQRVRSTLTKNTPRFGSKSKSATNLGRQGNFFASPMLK
With `Cc1ccccc1OCC(=O)Nc1ccc(N2CCN(C(=O)c3ccco3)CC2)cc1`, the inhibition – broadly, the drop in the measured response relative to a control, in per cent – is 10.3% (inactive).

As for `COc1ccc(CCNC(=O)COC(=O)c2cc(OC)c(OC)cc2OC)cc1OC`, the inhibition is 7.3% (inactive).

`C=CCc1cc(C)ccc1OCCOCCn1ccnc1`: the inhibition is 15.9% (inactive).

For `C=CCc1cc(Cl)ccc1OCCCNC(C)C`, the inhibition is 23.5% (inactive).

On to `C=CCOc1ccc(Cl)cc1CNCCCN1CCOCC1`, for which the inhibition is 1.5% (inactive).

Turning to `C=CCc1cc(Cl)ccc1OCCNCCOC`, the inhibition was 10.8% (inactive).

Consider `C=CCc1cc(Cl)ccc1OCCCn1ccnc1`, for which the inhibition is 19.6% (inactive).

On to `C=CCc1cc(C)ccc1OCCn1ccnc1`, for which the inhibition was 17.7% (inactive).

For the compound `C=CCc1cc(Cl)ccc1OCCOCCN(C)C`, the inhibition was 22% (inactive).

Turning to `C=CCc1ccccc1OCCn1ccnc1`, the inhibition is 9.27% (inactive).

As to `COc1ccc(NC(=O)N2CCN(S(=O)(=O)c3ccc(F)cc3)CC2)c(OC)c1`, the inhibition was 7.35% (inactive).

In the case of `CCCCCCCNC(=O)C1(CC2CC(c3ccc(Cl)cc3)=NO2)CCN(C(=O)CCCCCBr)CC1` (stereo not given), the inhibition is 3.79% (inactive).

As for `COc1ccc2cc(CN(CC3COCCO3)S(=O)(=O)c3ccccc3)c(=O)[nH]c2c1` (stereo not given), the inhibition is -14.3% (inactive).

With `Cc1onc(-c2ccccc2)c1C(=O)N/N=C/c1ccco1`, the inhibition was 4.91% (inactive).

Consider `N#Cc1ccc(NC(=O)Cn2c3[n+](c4ccc(C(F)(F)F)cc42)CCCCC3)cc1`, for which the inhibition is -1.69% (inactive).

With `CNc1nc(-c2ccc3c(c2)CCN3C(=O)c2ccccc2C)cs1`, the inhibition is 10.3% (inactive).

Consider `COc1ccc(-c2cc(C(=O)Nc3cccnc3Cl)no2)cc1`, for which the inhibition was 9.21% (inactive).

`C=CCn1ccc2c([N+](=O)[O-])cccc2c1=O`: the inhibition is 8.97% (inactive).

Regarding `COCCNC(=O)c1ccccc1NC(=O)c1ccccc1N(C)S(=O)(=O)c1ccc(C)cc1`, the inhibition is 3.63% (inactive).

As for `CC1CCCN(C(=O)c2cc(S(=O)(=O)N3CCCCC3)c[nH]2)C1` (stereo not given), the inhibition was -0.16% (inactive).

Consider `CCCc1nc(NCc2ccccc2)c(C#N)c2c1CCCC2`, for which the inhibition was 8.86% (inactive).

For `Cc1c(NC(=O)c2ccc(S(=O)(=O)N3CC(C)OC(C)C3)cc2)c(=O)n(-c2ccccc2)n1C` (stereo not given), the inhibition was 4.26% (inactive).

On to `COc1ccc(NC(=O)CCC(=O)c2ccc(C(C)C)cc2)cc1`, for which the inhibition is 12.2% (inactive).

As to `COc1ccc(C(=O)CCC(=O)Nc2cccc(Cl)c2)cc1`, the inhibition is 4.1% (inactive).

Regarding `CCOc1ccccc1N1CCN(CC(=O)Nc2ccnn2C2CCCC2)CC1`, the inhibition was 5.05% (inactive).

Consider `CN(C(=O)CSc1nc2scc(-c3ccccc3)c2c(=O)[nH]1)c1ccccc1`, for which the inhibition was 6.96% (inactive).

For `O=C1c2ccccc2CN2C(=O)c3ccccc3CN12`, the inhibition was 3.55% (inactive).

`COc1ccccc1/C=C/CN1CCN(Cc2ccc(C)o2)C(CCO)C1` (stereo not given): the inhibition was 11% (inactive).

For `CC(C)CCN1CCN(C/C=C/c2ccco2)CC1CCO` (stereo not given), the inhibition was 14.2% (inactive).

Consider `Cc1ccc(CN2CCN(C/C=C/c3ccc(F)cc3)CC2CCO)o1` (stereo not given), for which the inhibition is 7.9% (inactive).

`COc1ccc(/C=C/CN2CCN(CC(C)C)C(CCO)C2)cc1` (stereo not given): the inhibition is 5.86% (inactive).

For the compound `CC(C)(C)c1ccc(OC(=O)c2ccc3snnc3c2)cc1`, the inhibition is 4.25% (inactive).

Turning to `CC(=O)N/C(=C\c1ccccc1)C(=O)OCC(=O)NC(=O)c1ccccc1`, the inhibition was 5.8% (inactive).

`CC(OC(=O)C1CC(=O)N(Cc2ccco2)C1)C(=O)Nc1cccc(C#N)c1` (stereo not given): the inhibition is 6.14% (inactive).

`O=C(CN(C(=O)c1csnn1)c1ccc(F)cc1)NCCc1ccccc1`: the inhibition is 7.07% (inactive).

As for `COc1ccc(C(O)Cc2nccn2C)cc1` (stereo not given), the inhibition is 2.89% (inactive).

Turning to `Cc1cccc(-n2cnc(C(=O)O)c2)n1`, the inhibition is 4.99% (inactive).

On to `Cn1nccc1C(=O)Nc1ccc(Cl)cc1`, for which the inhibition is -1.74% (inactive).

In the case of `CC(=O)Nc1ccc(NC(=O)c2ccnn2C)cc1`, the inhibition was 3.95% (inactive).

`C=CCN(C(=O)c1csnn1)C(C(=O)NC1CCCC1)c1ccc(F)cc1` (stereo not given): the inhibition was 5.68% (inactive).

Take `COc1ccccc1CNC(=O)C[C@@H]1C[C@H]2c3cc(NC(=O)c4ccc5c(c4)OCO5)ccc3O[C@H]2[C@@H](CO)O1`: the inhibition was 13.4% (inactive).

Take `COC(=O)C[C@@H]1C[C@H]2c3cc(N(C)C)ccc3O[C@H]2[C@H](CO)O1`: the inhibition is 18.6% (inactive).

For the compound `O=C1CN(S(=O)(=O)c2cccc(Cl)c2Cl)c2ccccc2N1`, the inhibition is 4.66% (inactive).

As for `COc1cc([N+](=O)[O-])ccc1NC(=O)CCN1C(=O)C2C3CCC(C3)C2C1=O` (stereo not given), the inhibition is 6.61% (inactive).

On to `O=C(CNCc1cccs1)Nc1ccc(S(=O)(=O)N2CCCCC2)cc1`, for which the inhibition was 14.5% (inactive).

With `O=C(NCc1ccco1)c1ccc(Oc2ccccc2)cc1`, the inhibition is 1.55% (inactive).

For `S=C(NCc1ccco1)Nc1ccc(Oc2ccccc2)cc1`, the inhibition is 1.09% (inactive).

Turning to `COc1ccc(C)cc1NC(=O)CNCc1cccs1`, the inhibition is 0.81% (inactive).

For `COc1ccc(NC(=O)Cc2cccs2)c(OC)c1`, the inhibition is 8.99% (inactive).

As for `O=C(CNC(=O)c1ccco1)Nc1ccc(N2CCCCCC2)cc1`, the inhibition is 30.4% (inactive).

For `O=C(Cc1ccccc1)Nc1ccc(N2CCCCC2)cc1`, the inhibition was 1.26% (inactive).

Take `CC(=O)c1ccc(NC(=O)CNCc2cccs2)cc1`: the inhibition is 28.6% (inactive).

Regarding `CCCOC(=O)C(C)n1cnc2scc(-c3ccc(C)cc3)c2c1=O` (stereo not given), the inhibition is 8.26% (inactive).

In the case of `N#CC(=C(O)CN1CCN(c2ccccc2F)CC1)c1nc(-c2ccccc2)cs1`, the inhibition is 6.97% (inactive).

Consider `CCOC(=O)CSc1nc2ccc(N3CCOCC3)cc2c(=O)n1Cc1ccccc1`, for which the inhibition was 1.81% (inactive).

`O=C1NCC(NC(=O)C(F)(F)F)c2cc3c(cc21)OCO3` (stereo not given): the inhibition is -0.85% (inactive).

In the case of `CCN1C(=O)[C@H]2[C@H]3CN=C(SCc4ccccc4)N3[C@@](C)(C(=O)OC)[C@H]2C1=O`, the inhibition was 13.1% (inactive).

Turning to `Cc1ccc(C(=O)c2c(NC(=O)CSc3nnc(N)s3)sc3c2CCCC3)cc1`, the inhibition was -2.45% (inactive).

As for `CCOC(=O)N1CCN(CC(=O)Nc2ccc(Oc3ccccc3)cc2)CC1`, the inhibition was 5.48% (inactive).

Turning to `CCN(CC)C(=O)C(=O)Nc1ccc(Oc2ccccc2)cc1`, the inhibition is 2.61% (inactive).

For the compound `Cc1ccc(-c2nc3cnccn3c2Nc2ccc3c(c2)OCCO3)o1`, the inhibition is 12.5% (inactive).

As for `COc1ccc(-n2cccc2C=O)cc1`, the inhibition is 4.9% (inactive).

Consider `O=C(O)c1cccc(-n2cccc2/C=C\[N+](=O)[O-])c1`, for which the inhibition was 26.7% (inactive).

As for `CCOc1ccc(-n2cccc2C=O)cc1`, the inhibition is 4.88% (inactive).

With `CN(C)c1ccc(-n2cccc2/C=N/n2cnnc2)cc1`, the inhibition is 9.83% (inactive).
